# Test results: PubChem BioAssay (NCATS)
# Inconclusive results are not listed. A call without a number means that no potency is given here. Activity calls are given as the source filed them. Unless noted, calls come from the whole dose curve; as a rule, active = well fitted curve in the direction sought with a large enough effect; inconclusive = small, poorly fitted or top-dose-only effect, or another doubt; inactive = no such curve, though single readings can be large; an effect the other way counts as inactive or inconclusive.
# Assays:
# [1] = High Content Imaging Cell-Based qHTS for Inhibitors of the mTORC1 Signaling Pathway in MEF Cells (AID 2667); note: potency is the fitted concentration of half-maximal effect
# Outline: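 Fixed-cell imaging of phospho-S6 (Ser235/236, Alexa-488) after 24 hrs of compound treatment at 37 degree Celsius. Signal was normalized to Hoechst, and thresholds from the highest and lowest wells split cells into % active versus % non-active.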
# [2] = Cytometry Cell-Based qHTS for Inhibitors of the mTORC1 Signaling Pathway in MEF cells (AID 2668); note: potency is the fitted concentration of half-maximal effect
# Outline: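 Tsc2-/-, p53-/- MEFs re-expressing WT Tsc2; cpd 24 hrs, 37 degree Celsius; PFA fix, Alexa-488 p-rpS6 (Ser235/236) Ab 2 hrs RT, PI counterstain; Acumen 488nm scan; p-S6/PI ratio → % positive cells; PI count = viability.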
# [3] = molecular target: Ubiquitin carboxyl-terminal hydrolase 2 (Homo sapiens) (UniProt O75604); assay: qHTS Validation Assay for Inhibitors of Ubiquitin-specific Protease USP2a Using CHOP2 as the Reporter (AID 463106); note: potency is the fitted concentration of half-maximal effect
# Outline: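 Inhibition is expressed relative to NEM as the full-inhibition control, with concentration-response curves classed by fit quality, magnitude and activity. Enzyme (USP2 core, 10nM) meets 25nM Ub-CHOP2 after compound preincubation; readings are taken at 60min.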
# [4] = molecular target: Tumor susceptibility gene 101 protein (Homo sapiens) (UniProt Q99816); assay: qHTS Validation Assay for Iinhibitors of HIV-1 Budding by Blocking the Interaction of PTAP/TSG101 (AID 485342; calls by dose curve)
# Outline: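 Binding of a FITC-tagged PTAP-motif peptide (50 nM) to the Tsg101 binding domain (10 uM) is monitored by fluorescence polarization. Compounds are pin-delivered before peptide addition, and incubation runs 20 min at room temperature.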
# [5] = molecular target: Beta-2 adrenergic receptor (Homo sapiens) (UniProt P07550); assay: qHTS validation assay of beta-arrestin-biased ligands of beta2-adrenergic receptor (AID 485366)
# Outline: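 qHTS, Tango cells, 1500 cells/well, DMEM + 1% FBS. Cpd 18 hr at 37 degrees C. Luciferin/ATP/CoA detection mix, 15 min RT, luminescence read. %Activity from corrected signal; CRC fit, curve class.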
# [6] = Quantitative high throughput screen for delayed death inhibitors of the malarial parasite plastid, 96 hour incubation (AID 488745); note: nearly all actives have a fitted effect of over 70% in size; note: potency is the fitted concentration of half-maximal effect
# Outline: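 Decreased firefly luciferase luminescence indicates inhibited growth of reporter-integrated P. falciparum after two generations (96 h, 37 C, 5% CO2). Infected erythrocytes at 0.1% parasitemia, 2% hematocrit, in Albumax-supplemented RPMI 1640.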
# [7] = molecular target: DNA polymerase III PolC-type (Bacillus subtilis (strain 168)) (UniProt P13267); assay: qHTS Validation Assay for the Inhibitors of DNA Replication in Gram-Positive Bacteria (AID 485295);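 note: reconstituted holoenzyme with PolC plus beta clamp SSB and primase; PicoGreen fluorescence of double-stranded DNA made on primed circular M13 template; series mostly up to about 57 µM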
# Outline: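 First, compound is mixed with the reconstituted replication complex and held at room temperature. Next, circular single-stranded M13Gori with nucleotides starts synthesis. Finally, PicoGreen in EDTA halts the reaction and stains double-stranded product for fluorescence reading.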
# [8] = qHTS Validation Assay to Find Inhibitors of Chronic Active B-Cell Receptor Signaling (AID 485345; active = well fitted curve in the direction sought with a large enough effect in the main read-out, with a control signal flat, not every such curve was filed as active)
# Outline: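 TMD8 ABC-DLBCL cells with dox-inducible green luciferase–IκBα fusion and red native luciferase; compounds 46 uM–3 nM, 4 h at 37C with doxycycline in 0.5% FBS IMDM. Green/red ratio normalized to basal and 10 uM MG-132.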
# [9] = molecular target: ATP-dependent 6-phosphofructokinase (Trypanosoma brucei brucei) (UniProt O15648); assay: qHTS Validation Assay to Find Inhibitors of T. brucei phosphofructokinase (AID 485368); note: potency is the fitted concentration of half-maximal effect
# Outline: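 Luminescent ADP detection measures PFK turnover of fructose-6-phosphate (0.5 mM) with ATP (0.1 mM) at pH 8.0. Reaction runs 45 min at room temperature with 1.25 nM enzyme; inhibitors tested as titrations up to 57 uM.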
# [10] = Validation screen for small molecules that induce DNA re-replication in MCF 10A normal breast cells (AID 463097); note: nearly all actives have a fitted effect of over 60% in size; note: potency is the fitted concentration of half-maximal effect
# Outline: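 Image-based qHTS: normal breast cells are incubated with compound for 48 hr, stained with Hoechst, and scanned for total nuclear fluorescence. Compounds raising the fraction of nuclei with elevated DNA content count as re-replication inducers.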
# Sequence of ATP-dependent 6-phosphofructokinase (Trypanosoma brucei brucei) (O15648 whole entry, looked up): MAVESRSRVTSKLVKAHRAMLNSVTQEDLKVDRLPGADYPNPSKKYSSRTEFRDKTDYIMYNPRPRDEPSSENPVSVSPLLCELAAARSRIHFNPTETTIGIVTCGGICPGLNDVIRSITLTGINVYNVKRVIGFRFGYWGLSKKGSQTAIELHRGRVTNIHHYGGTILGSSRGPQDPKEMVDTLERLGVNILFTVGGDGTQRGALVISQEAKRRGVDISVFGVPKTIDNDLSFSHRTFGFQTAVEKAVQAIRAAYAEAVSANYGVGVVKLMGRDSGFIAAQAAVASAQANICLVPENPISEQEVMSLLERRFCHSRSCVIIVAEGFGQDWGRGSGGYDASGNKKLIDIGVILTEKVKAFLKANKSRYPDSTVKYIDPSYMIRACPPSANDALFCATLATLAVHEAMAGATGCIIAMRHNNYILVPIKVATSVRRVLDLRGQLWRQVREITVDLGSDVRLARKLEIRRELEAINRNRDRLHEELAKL
# Sequence of Ubiquitin carboxyl-terminal hydrolase 2 (Homo sapiens) (O75604 whole entry, looked up): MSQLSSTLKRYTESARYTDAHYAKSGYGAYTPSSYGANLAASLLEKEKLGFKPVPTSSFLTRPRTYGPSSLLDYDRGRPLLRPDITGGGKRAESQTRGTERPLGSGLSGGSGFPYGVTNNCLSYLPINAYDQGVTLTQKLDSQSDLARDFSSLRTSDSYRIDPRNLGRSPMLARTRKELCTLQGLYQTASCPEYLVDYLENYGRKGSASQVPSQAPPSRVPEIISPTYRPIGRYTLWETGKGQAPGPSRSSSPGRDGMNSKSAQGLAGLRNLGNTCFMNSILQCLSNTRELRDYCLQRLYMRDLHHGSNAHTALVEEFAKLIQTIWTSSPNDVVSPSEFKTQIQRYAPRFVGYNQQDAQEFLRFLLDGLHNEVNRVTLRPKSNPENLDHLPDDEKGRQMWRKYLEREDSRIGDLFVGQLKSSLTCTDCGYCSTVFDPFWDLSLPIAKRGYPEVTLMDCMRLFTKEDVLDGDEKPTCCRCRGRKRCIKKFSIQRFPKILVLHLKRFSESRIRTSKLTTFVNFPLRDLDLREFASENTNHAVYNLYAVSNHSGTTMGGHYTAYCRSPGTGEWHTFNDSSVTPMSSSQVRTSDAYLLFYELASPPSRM
# Sequence of DNA polymerase III PolC-type (Bacillus subtilis (strain 168)) (P13267 whole entry, looked up): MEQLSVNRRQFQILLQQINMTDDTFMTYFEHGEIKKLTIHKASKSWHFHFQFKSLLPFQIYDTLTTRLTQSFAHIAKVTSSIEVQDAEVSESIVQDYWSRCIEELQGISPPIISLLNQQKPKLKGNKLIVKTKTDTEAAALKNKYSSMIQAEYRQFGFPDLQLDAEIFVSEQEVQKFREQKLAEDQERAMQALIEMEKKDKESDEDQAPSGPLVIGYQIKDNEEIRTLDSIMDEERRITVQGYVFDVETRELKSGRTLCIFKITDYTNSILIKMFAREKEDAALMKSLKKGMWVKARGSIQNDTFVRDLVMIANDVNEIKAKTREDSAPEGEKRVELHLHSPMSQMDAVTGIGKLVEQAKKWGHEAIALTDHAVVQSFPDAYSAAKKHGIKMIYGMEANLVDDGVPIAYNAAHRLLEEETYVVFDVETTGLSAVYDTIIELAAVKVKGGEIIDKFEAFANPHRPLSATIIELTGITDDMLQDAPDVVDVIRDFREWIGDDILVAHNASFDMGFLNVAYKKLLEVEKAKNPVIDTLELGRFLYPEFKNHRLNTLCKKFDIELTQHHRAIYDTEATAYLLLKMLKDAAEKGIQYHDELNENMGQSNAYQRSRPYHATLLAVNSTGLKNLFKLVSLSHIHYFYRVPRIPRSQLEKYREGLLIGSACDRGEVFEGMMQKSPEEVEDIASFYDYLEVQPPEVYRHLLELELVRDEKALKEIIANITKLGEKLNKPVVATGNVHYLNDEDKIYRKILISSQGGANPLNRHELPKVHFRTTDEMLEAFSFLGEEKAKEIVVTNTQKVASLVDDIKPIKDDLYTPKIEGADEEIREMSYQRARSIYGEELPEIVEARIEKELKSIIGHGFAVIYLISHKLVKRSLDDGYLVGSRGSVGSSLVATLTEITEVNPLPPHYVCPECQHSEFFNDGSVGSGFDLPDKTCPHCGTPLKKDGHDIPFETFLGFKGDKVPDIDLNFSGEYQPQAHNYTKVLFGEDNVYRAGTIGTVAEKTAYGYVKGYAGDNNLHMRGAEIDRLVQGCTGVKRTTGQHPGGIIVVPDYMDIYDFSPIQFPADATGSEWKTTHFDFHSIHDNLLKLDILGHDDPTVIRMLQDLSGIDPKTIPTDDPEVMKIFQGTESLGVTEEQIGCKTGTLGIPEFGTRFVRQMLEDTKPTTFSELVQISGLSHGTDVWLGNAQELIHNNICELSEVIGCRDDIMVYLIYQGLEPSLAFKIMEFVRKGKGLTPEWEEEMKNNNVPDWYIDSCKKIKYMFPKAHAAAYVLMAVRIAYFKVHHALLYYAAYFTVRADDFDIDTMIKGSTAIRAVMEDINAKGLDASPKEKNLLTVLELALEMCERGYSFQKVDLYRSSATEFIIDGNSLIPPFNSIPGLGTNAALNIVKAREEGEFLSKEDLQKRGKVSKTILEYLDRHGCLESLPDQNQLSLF
# Sequence of Tumor susceptibility gene 101 protein (Homo sapiens) (Q99816 whole entry, looked up, the tested form may be a part): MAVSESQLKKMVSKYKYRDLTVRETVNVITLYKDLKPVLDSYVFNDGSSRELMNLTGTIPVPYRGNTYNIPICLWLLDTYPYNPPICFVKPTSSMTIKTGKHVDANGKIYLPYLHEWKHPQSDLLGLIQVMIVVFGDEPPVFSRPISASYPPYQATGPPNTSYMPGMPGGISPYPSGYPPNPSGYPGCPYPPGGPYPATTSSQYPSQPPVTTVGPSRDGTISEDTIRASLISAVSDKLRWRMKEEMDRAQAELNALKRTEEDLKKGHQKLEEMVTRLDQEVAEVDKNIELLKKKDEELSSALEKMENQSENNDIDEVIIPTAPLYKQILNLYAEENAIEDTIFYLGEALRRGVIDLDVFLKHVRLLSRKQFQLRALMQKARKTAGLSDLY
# Sequence of Beta-2 adrenergic receptor (Homo sapiens) (P07550 whole entry, looked up): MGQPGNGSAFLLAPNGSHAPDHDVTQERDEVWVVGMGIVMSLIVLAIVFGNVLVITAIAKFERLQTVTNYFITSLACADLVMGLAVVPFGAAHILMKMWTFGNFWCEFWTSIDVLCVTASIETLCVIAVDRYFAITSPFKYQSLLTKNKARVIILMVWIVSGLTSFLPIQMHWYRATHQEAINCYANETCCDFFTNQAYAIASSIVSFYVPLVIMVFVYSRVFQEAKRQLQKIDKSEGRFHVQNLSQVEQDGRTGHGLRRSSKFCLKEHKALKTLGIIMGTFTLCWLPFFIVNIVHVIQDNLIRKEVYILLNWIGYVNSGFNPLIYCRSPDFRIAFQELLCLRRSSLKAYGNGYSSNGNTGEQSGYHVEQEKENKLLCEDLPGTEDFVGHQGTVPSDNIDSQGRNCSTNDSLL
SMILES,Potency [1],Potency [2],Potency [3],outcome [4],outcome [5],Potency [6],Potency [7],outcome [8],Potency [9],Potency [10]
Brc1c(Br)c(Br)c2n[nH]nc2c1Br,inactive,inactive,inactive,inactive,inactive,inactive,–,–,–,–
C=C[C@H]1CN2CC[C@@H]1C[C@@H]2[C@@H](O)c1ccnc2ccc(OC)cc12,inactive,inactive,–,inactive,inactive,–,inactive,inactive,inactive,–
C[N+]1(C)CCC(OC(=O)C(c2ccccc2)c2ccccc2)CC1,inactive,–,inactive,inactive,inactive,–,inactive,inactive,–,–
C[C@@H](NC(=O)/C(C#N)=C/c1ccc(O)c(O)c1)c1ccccc1,inactive,inactive,inactive,inactive,inactive,–,–,–,–,–
COc1ccc(NC(=O)/C=C/c2ccc(Cl)cc2)cc1,inactive,inactive,inactive,inactive,inactive,–,inactive,–,inactive,–
OCC1O[C@H]([S-])[C@H](O)[C@@H](O)[C@@H]1O.[Au+] (some centres undefined),inactive,inactive,18.5 µM (active),inactive,inactive,–,inactive,–,2.69 µM (active),–
C#CCN1C(C)=C(C(=O)OC)C(c2cccc([N+](=O)[O-])c2)C(C(=O)OCC)=C1C (centres undefined),inactive,inactive,inactive,inactive,inactive,8.28 µM (active),inactive,–,–,–
CCCCCCCCCCCCCCCCCC(=O)NCC(COP(=O)([O-])OCC[N+](C)(C)C)OCC (centres undefined),inactive,–,inactive,inactive,inactive,–,–,–,inactive,1.12 µM (active)
N#C/C(=C\c1ccc(-c2cc(Cl)ccc2Cl)o1)C(=O)Nc1cccc2ncccc12,inactive,inactive,inactive,inactive,inactive,–,inactive,–,–,–
N.N.N.N.N.N.N.N.N.N.N.N.N.N.O.O.[Ru+4].[Ru+5].[Ru+5],inactive,inactive,–,inactive,inactive,–,–,–,–,–
CSc1nc(N)c2ncn([C@@H]3O[C@H](COP(=O)(O)OP(=O)(O)OP(=O)(O)O)[C@@H](O)[C@H]3O)c2n1,inactive,inactive,inactive,inactive,inactive,–,inactive,–,–,–
c1cnc2c(c1)ccc1cccnc12,0.0465 µM (active),4.65 µM (active),inactive,inactive,inactive,1.85 µM (active),–,inactive,–,–
O=P(O)(O)C(Cl)(Cl)P(=O)(O)O,inactive,inactive,inactive,inactive,inactive,–,–,inactive,–,–
CCCCC/C=C\CC(O)/C=C/c1cccc(CC(O)CCCCO)n1 (centres undefined),inactive,–,inactive,inactive,inactive,–,inactive,–,inactive,inactive
O=C(Nc1ccccc1)c1cc([N+](=O)[O-])ccc1Cl,inactive,–,inactive,inactive,inactive,–,inactive,–,–,inactive
CCCCCCCCCCCCCCCCCCNC(=O)OCC(COP(=O)([O-])OCC[n+]1ccsc1)OC (centres undefined),inactive,inactive,–,inactive,inactive,–,inactive,inactive,–,–
Nc1nc(Nc2ccccc2)nc2c1ncn2[C@@H]1O[C@H](CO)[C@@H](O)[C@H]1O,inactive,inactive,inactive,inactive,inactive,–,–,–,–,–
CN1CCc2cccc3c2C1Cc1ccc(O)c(O)c1-3 (centres undefined),inactive,inactive,inactive,inactive,inactive,–,inactive,–,12 µM (active),–
Nc1nc(Cl)nc2c1ncn2[C@@H]1O[C@H](CO)[C@@H](O)[C@H]1O,inactive,inactive,inactive,inactive,inactive,–,inactive,–,inactive,–
CNC(=O)[C@H]1O[C@@H](n2cnc3c(NCc4ccc(N)cc4)ncnc32)[C@H](O)[C@@H]1O,inactive,inactive,inactive,inactive,inactive,–,inactive,–,–,–
C=CC(C)=C[C@@]1(C)SC(=O)C(C)=C1O,inactive,inactive,inactive,inactive,inactive,–,–,inactive,–,–
CC(N)C(=O)OC(C)(C)Cc1ccc(Cl)cc1 (centres undefined),inactive,inactive,inactive,inactive,inactive,–,–,inactive,–,–
CCCCCC(O)c1cccc(OCc2ccc3ccccc3n2)c1 (centres undefined),inactive,inactive,inactive,inactive,inactive,–,–,–,–,–
CCCCCCCCCCCCCCCC(=O)OC(CC(=O)O)C[N+](C)(C)C (centres undefined),inactive,inactive,inactive,inactive,inactive,inactive,inactive,–,inactive,–
CC(C)ON([C@@H](C(=O)NO)C(C)C)S(=O)(=O)c1ccc(-c2ccccc2)cc1,5.85 µM (active),–,inactive,inactive,inactive,–,inactive,inactive,inactive,–
NC[C@H]1O[C@@H](n2cnc3c(N)ncnc32)[C@H](O)[C@@H]1O,inactive,inactive,inactive,inactive,inactive,–,–,–,–,–
N#C/C(=C\c1ccc(O)c(O)c1)C(=O)NCc1ccccc1,inactive,–,inactive,inactive,inactive,–,inactive,–,13.5 µM (active),8.91 µM (active)
CN1CCc2ccccc2Cc2[nH]c3ccccc3c2CC1,inactive,–,inactive,inactive,inactive,–,inactive,inactive,–,–
